# BAZ2B inh: qHTS Assay for Inhibitors of BAZ2B | AlphaScreen BAZ2B-H3K14Ac peptide displacement | 360,000 tested, 4.4% active | AID 504333, 2011 | Bromodomain adjacent to zinc finger domain protein 2B (Homo sapiens), Q9UIF8 | Potency, µM (top dose mostly 114 µM), inactives show top-dose activity change, negative = inhibition, hits mostly inhibitors; also: potency is read from the fitted curve at half-maximal effect; % is scaled to controls: 0 for no effect and ±100 for the full control effect; nearly all actives have a fitted effect of over 60% in size
#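 BAZ2B (50 nM) with biotin-H3(5-23)K14Ac peptide (50 nM) in PBS pH 7.4, 0.01% Tween-20, preformed 30 min, then compound 30 min at room temperature; top concentration 110uM. AlphaScreen streptavidin donor/nickel chelate acceptor beads (10 ug/mL final), 20 min dark, signal read.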
# G9a block: qHTS Assay for Inhibitors of Histone Lysine Methyltransferase G9a; Histone-lysine N-methyltransferase EHMT2 (Homo sapiens), Q96KQ7; G9a H3K9 monomethylation, AlphaScreen, 2 h; Potency, µM (series often up to 102 µM), for the others: at the top dose activity, negative = inhibition, hits mostly inhibitors; 350,000 tested, 8.8% active; also: potency is read from the fitted curve at half-maximal effect; % is scaled to controls: 0 for no effect and ±100 for the full control effect; nearly all actives have a fitted effect of over 75% in size
# Target sequence (Q96KQ7 913-1193 limits assumed): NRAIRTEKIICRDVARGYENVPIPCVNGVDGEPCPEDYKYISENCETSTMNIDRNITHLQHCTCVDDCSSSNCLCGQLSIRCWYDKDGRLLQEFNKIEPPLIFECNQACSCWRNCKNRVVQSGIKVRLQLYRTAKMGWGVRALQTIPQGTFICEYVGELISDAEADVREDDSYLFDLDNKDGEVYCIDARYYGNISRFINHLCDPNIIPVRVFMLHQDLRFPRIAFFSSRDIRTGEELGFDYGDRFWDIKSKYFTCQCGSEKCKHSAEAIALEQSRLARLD
#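 Step 1: enzyme (final 20 nM) with compound, 15 min RT. Step 2: substrate peptide 500 nM and SAM 20 uM, 2 h RT. Step 3: anti-H3K9me1 antibody and AlphaScreen beads, 10 min, then plate read.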
# L3MBTL1 inh: qHTS Assay for the Inhibitors of L3MBTL1; Lethal(3)malignant brain tumor-like protein 1 (Homo sapiens), Q9Y468; AlphaScreen L3MBTL1–H3K9me1 peptide binding; Potency, µM (series often up to 57.1 µM), without a hit: top-dose activity, negative = inhibition, most hits filed as inhibitors; 230,000 tested, 0.66% active; also: potency is read from the fitted curve at half-maximal effect; % is scaled to controls: 0 for no effect and ±100 for the full control effect; nearly all actives have a fitted effect of over 60% in size
#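 L3MBTL1 50 nM + b-AHA-H3(1-15)K9me1 75 nM, 30 min RT; compound added, 30 min RT; streptavidin donor/Ni-chelate acceptor beads 10 ug/mL each final, 30 min RT dark; AlphaScreen read.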
# JMJD2A Tudor inh: qHTS Assay for Inhibitors of JMJD2A-Tudor Domain | Lysine-specific demethylase 4A (Homo sapiens), O75164 | AlphaScreen JMJD2A-Tudor / H3K4me3 peptide binding | Potency, µM (series often up to 114 µM), without a hit: top-dose activity change, negative = inhibition, hits mostly inhibitors | 390,000 tested, 4.4% active | AID 504339, 2011; also: potency is read from the fitted curve at half-maximal effect; % is scaled to controls: 0 for no effect and ±100 for the full control effect; nearly all actives have a fitted effect of over 50% in size
# PI5P4Ka inh: qHTS for Inhibitors of phosphatidylinositol 5-phosphate 4-kinase (PI5P4K); Phosphatidylinositol 5-phosphate 4-kinase type-2 alpha (Homo sapiens), P48426; PI5P4Kalpha enzyme, ADP-Glo luminescence, 60 min; stronger effect = lower value; max response, %; 330,000 tested, 1.2% active; AID 652105, 2013; active = max response of -50% or lower; inconclusive = between -30% and -50%; inactive = -30% or higher; also: value at the top dose of about 77 µM; % is scaled to controls: 0 for no effect and ±100 for the full control effect
# Target sequence (P48426 whole entry, looked up): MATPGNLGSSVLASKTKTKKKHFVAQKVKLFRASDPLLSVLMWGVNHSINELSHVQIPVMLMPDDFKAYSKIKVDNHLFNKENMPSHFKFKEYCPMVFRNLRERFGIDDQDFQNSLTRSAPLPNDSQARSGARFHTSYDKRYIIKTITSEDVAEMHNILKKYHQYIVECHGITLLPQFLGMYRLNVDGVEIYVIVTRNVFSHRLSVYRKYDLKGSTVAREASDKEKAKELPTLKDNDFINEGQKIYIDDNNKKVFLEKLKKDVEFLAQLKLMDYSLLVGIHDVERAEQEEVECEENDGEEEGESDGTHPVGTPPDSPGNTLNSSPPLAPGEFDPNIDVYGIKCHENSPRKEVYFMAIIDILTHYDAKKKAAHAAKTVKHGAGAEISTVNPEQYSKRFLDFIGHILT
#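 Luminescence from ADP-Glo served as readout of PI5P4Kalpha activity in a qHTS format. Reaction: enzyme, substrate, compound, ATP at 5 microM final, 60 min at RT.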
# HP1b chromo inh: HTS for Inhibitors of HP1-beta Chromodomain Interactions with Methylated Histone Tails; Chromobox protein homolog 1 (Homo sapiens), P83916; AlphaScreen HP1-beta / biotin-H3K9me3 peptide binding; Potency, µM (series often up to 114 µM), without a hit: top-dose activity change, negative = inhibition, actives largely listed as inhibitors; 390,000 tested, 0.56% active; also: potency is read from the fitted curve at half-maximal effect; nearly all actives have a fitted effect of over 70% in size
#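 AlphaScreen: HP1-beta (50 nM) preformed 30 min with biotin-H3(1-18)K9me3 peptide (50 nM) in PBS pH 7.4, 0.01% Tween-20. Compound added for 30 min at RT, then streptavidin donor/nickel chelate acceptor beads (10 ug/mL) for 30 min.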
# Starred values were filed as active, the others as inactive; ? = inconclusive; · = not tested or not shown; [ ] = remark or other dose. Most compounds without a hit are left out; they make up all but 11% or so of the library. Unless noted, calls follow the shape of the dose curve; as a rule, active = well fitted inhibition curve with a large enough effect; inconclusive = small, poorly fitted or top-dose-only effect; inactive = no such curve, though single readings can be large or run the other way.
SMILES,BAZ2B inh,G9a block,L3MBTL1 inh,JMJD2A Tudor inh,PI5P4Ka inh,HP1b chromo inh
COc1cc(CCN=Cc2cc(Cl)cc(Cl)c2O)c([N+](=O)[O-])cc1OC,·,·,·,·,-12,·
Cc1ccc(-c2nnn(CC(=O)N(c3ccccc3)C(C(=O)NC(C)(C)C)c3cccs3)n2)o1 (stereo not given),6%,1%[59 µM],-4%,-8%,1,5%
COc1cc(-c2noc(C3CC(=O)N(c4cc(C)ccc4C)C3)n2)cc(OC)c1OC (stereo not given),-15%,11%[59 µM],·,-19%,·,17%
COc1cc(C)cc(C(=O)O)c1C1=C(O)c2cccc(O)c2C(=O)C1=O,56µM*,?,·,79µM*,-78*,-24%
Cc1ccc(C)c(CN2CCSCC2)c1,?,·,4%,7.1µM*,-6,-5%
CN1CCN(CCC(=O)Nc2ccc3c(c2)OCO3)CC1,-2%,7%[59 µM],?,3%,0,38%
S=c1[nH]nc([C@@H]2C[C@H]2c2ccccc2)n1-c1ccccc1,-9%,2µM*,-3%,18µM*,-8,-5%
CCOc1ccc(CCNC(=O)c2cc3cccc4c3n2CCS4)cc1,-1%,-2%[59 µM],·,9%,·,23%
CC(Oc1ccc(F)cc1)C(=O)Nc1ccc(N2CCOCC2)cc1N1CCOCC1 (stereo not given),-34%,56µM*,-7%,-16%,-3,4%
COc1ccc(-c2csc(=Nc3ccccc3)n2CCO)cc1,13µM*,40µM*,-26%,45µM*,2,?
CC(C)N(c1ccccc1)c1ccc(NC(=S)NCCN(C)C)cc1,-23%,45µM*,·,-35%,7,-9%
Cc1ccc(C(=S)NCS(=O)(=O)c2ccc(C)cc2)cc1,?,40µM*,1%,?,·,-10%
CCOC(=O)Cc1csc(NC(=O)Nc2ccc(OC(F)(F)F)cc2)n1,3%,·,5%,-6%,-8,7%
CCC(C(=O)NCc1cc(OC)ccc1OC)n1nc(C)c2sc3ccccc3c2c1=O (stereo not given),-4%,4%[59 µM],·,-7%,·,41%
CCCc1cc(=O)n2nc(N3CCC(C(=O)NCc4ccco4)CC3)sc2n1,-1%,7%,·,25µM*,6,-4%
COc1ccc(OC)c(/C=N/NC(=O)CN2CCSCC2)c1,56µM*,?,2%,5.6µM*,-4,?
Cc1cc(C)cc(N(CCC#N)C(=O)COC(=O)C2CCN(S(=O)(=O)c3ccc(C)c(C)c3)CC2)c1,7%,-44%,-8%,-15%,-2,19%
O=C(O)/C=C/C(=O)NNC(=O)c1cc(-c2ccccc2)n[nH]1,-2%,20µM*,?,?,?,25µM*
CC1CCN(CC(=O)Nc2ccc(S(=O)(=O)N3CCCC(C)C3)cc2)CC1 (stereo not given),-7%,·,11%,-8%,5,24%
COc1cccc(C(=O)c2sc(Nc3ccc(F)c(Cl)c3)nc2N)c1,-9%,-25%[59 µM],·,-20%,·,13%
Cc1ccc(Nc2nc(N)c([N+](=O)[O-])c(N3CCCC(C)C3)n2)cc1C (stereo not given),?,20µM*,-2%,25µM*,2,?
COc1ccc(C2C3C=CCCC3(C)C(=O)N2Cc2ccccc2)cc1Cl (stereo not given),·,·,·,-16%,·,19%
COc1cc(OC)cc(C(=O)Nc2cccc(-c3cn4ccsc4n3)c2)c1,71µM*,-24%[59 µM],·,?,·,0%[57 µM]
C[n+]1cn(/N=C/c2ccccc2)c2ccccc21,10%,1.6µM*,10%,?,-1,17%
O=C(CCCN1C(=O)c2ccccc2C1=O)Nc1nncs1,-5%,1%,2%,-3%,9,21%
SMILES,BAZ2B inh,G9a block,L3MBTL1 inh,JMJD2A Tudor inh,PI5P4Ka inh,HP1b chromo inh
O=C1OC(Nc2ccc3c(c2)OCO3)c2ccccc21 (stereo not given),40µM*,?,-2%,50µM*,-14,?
Cc1cc(N2CCN(C)CC2)ccc1NC(=O)c1ccc(-c2ccc(Cl)cc2)o1,35µM*,32µM*,-21%,40µM*,-2,?
CCCC1C2CN(C(C)=O)CC=C2C(C#N)=C(N)C1(C#N)C#N (stereo not given),-6%,14µM*,-28%[11.4 µM],-9%,-4,57%
O=C(Cc1ccc2c(c1)CCCC2)Nc1ccccc1Br,-5%,45µM*,3%,25%,·,-18%
Fc1ccccc1OCCCCCCN1CCCC1,4%,-50%[59 µM],-12%,-18%,·,17%
Cc1nnc(C)n1/N=C/c1ccc2c(c1)OCCO2,·,1%[59 µM],-4%,13%,-2,43%
Cn1cccc1CC(=O)NNC(=S)Nc1ccc(F)cc1,-12%,?,-4%,?,-16,12%
COc1ccc(S(=O)(=O)n2nc(C)c(S(=O)(=O)N3CCCCCC3)c2C)cc1C,?,-3%[59 µM],·,?,·,8%[57 µM]
CC(=O)c1ccc(OCC(O)CN2CCN(CC(O)COc3ccc(C(C)=O)cc3)CC2)cc1 (stereo not given),3%,-1%[59 µM],12%,-1%,-7,16%
O=C(Cn1c(=O)n(-c2ccccc2Cl)c(=O)c2sc3ccccc3c21)N1CCCC1,-25%,3%[59 µM],·,-9%,·,25%
CCCCN1C(=O)c2ccccc2C1C(=O)NC1CCCC1 (stereo not given),6%,11%[59 µM],5%,-4%,·,3%
COc1ccc(C(=O)NC(=S)NCc2ccco2)cc1,?,·,·,?,-14,-30%
COc1ccc(CCN2C(=O)CSC2=S)cc1OC,?,?,·,-19%,-5,10%
Cc1ccc(/C=N/n2c(C3CCCCC3)n[nH]c2=S)s1,-3%,8.9µM*,-4%,-12%,-4,4%
CC1=NN(c2ccc(C)c(C)c2)C(=O)/C1=C\C=C\c1ccc([N+](=O)[O-])o1,?,?,?,?,-52*,?
CC(C)CC(NC(=O)CC12CC3CC(CC(C3)C1)C2)C(=O)NC1=NCCS1 (stereo not given),5%,·,2%,22µM*,-15,4%
Cc1ccc2c(c1)c1c(n2CC(O)CN2CCCCCC2)CCCC1 (stereo not given),35µM*,?,·,?,0,?
O=S(=O)(NCC(c1cccs1)S(=O)(=O)c1ccccc1)c1ccc(F)cc1 (stereo not given),4%,-3%[59 µM],·,-5%,·,43%
O=[N+]([O-])c1cccc(Nc2nc(Cl)nc(Cl)n2)c1,89µM*,?,·,-29%,-25,10%
O=S(=O)(c1ccccc1)N1CCN(C2CCN(Cc3ccccc3)CC2)CC1,1%,-1%,-5%,-6%,13,1%
